GLS inhibitor = blocks human kidney-isoform glutaminase activity; O94925; 0.21% of 410,000 active; Potency, µM (doses to about 45.5 µM), without a hit: at the top dose activity change, negative = inhibition, hits mostly inhibitors; GLS enzymatic activity, qHTS titration; AID 624170; note: % is set by controls: 0 for no effect and ±100 for the full control effect
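Read-out is an Amplex red fluorescence increase coupled through glutamate oxidase and HRP, measured before and after 30 min room-temperature incubation. hKGA is in 45 mM KH2PO4 (pH 8.2) with 0.02% Tween-20; glutamine added as 1mM solution.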
JMJD2A Tudor inh = JMJD2A Tudor domain (human) inhibition. O75164. AlphaScreen JMJD2A-Tudor / H3K4me3 peptide binding. Potency, µM (titrated, usually from 114 µM), without a hit: at the top dose activity change, negative = inhibition, most hits filed as inhibitors. 4.4% of 390,000 active. AID 504339; note: % is set by controls: 0 for no effect and ±100 for the full control effect; nearly all actives have a fitted effect of over 50% in size
Target sequence (O75164 whole entry, looked up, the tested form may be a part): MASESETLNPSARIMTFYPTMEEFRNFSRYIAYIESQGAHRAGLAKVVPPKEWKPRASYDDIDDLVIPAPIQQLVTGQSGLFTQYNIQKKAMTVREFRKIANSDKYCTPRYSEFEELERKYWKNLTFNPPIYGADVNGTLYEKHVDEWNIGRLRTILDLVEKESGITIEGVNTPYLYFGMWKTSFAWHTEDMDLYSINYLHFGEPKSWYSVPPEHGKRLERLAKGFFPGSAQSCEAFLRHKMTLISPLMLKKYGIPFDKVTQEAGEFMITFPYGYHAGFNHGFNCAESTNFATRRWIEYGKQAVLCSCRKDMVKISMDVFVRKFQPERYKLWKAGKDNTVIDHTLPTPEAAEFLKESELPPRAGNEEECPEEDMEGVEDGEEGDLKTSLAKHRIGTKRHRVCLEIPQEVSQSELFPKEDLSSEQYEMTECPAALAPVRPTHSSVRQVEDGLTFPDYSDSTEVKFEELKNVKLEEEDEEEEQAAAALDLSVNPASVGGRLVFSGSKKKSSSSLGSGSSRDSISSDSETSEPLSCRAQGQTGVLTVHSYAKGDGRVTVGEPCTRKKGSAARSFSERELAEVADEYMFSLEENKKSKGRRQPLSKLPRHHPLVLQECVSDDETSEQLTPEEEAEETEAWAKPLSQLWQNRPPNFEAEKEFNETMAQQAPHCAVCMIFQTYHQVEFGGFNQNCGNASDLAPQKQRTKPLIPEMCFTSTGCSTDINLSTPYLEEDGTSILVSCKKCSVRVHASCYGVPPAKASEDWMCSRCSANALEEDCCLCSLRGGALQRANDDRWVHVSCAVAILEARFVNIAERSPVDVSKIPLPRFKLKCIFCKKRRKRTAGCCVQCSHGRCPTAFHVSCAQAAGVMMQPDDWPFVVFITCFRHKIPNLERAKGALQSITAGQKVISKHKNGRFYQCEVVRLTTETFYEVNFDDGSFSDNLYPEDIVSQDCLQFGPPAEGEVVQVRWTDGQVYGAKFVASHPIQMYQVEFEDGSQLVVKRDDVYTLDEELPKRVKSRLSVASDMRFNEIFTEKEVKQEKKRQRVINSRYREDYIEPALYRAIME
HP1b binding inh = inhibitors of HP1-beta chromodomain binding to methylated histone tails; AlphaScreen HP1-beta / biotin-H3K9me3 peptide binding; Potency, µM (doses to about 114 µM), for inactives: at the top dose activity change, negative = inhibition, hits mostly inhibitors; 0.56% of 390,000 active; note: nearly all actives have a fitted effect of over 70% in size
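AlphaScreen: HP1-beta (50 nM) preformed 30 min with biotin-H3(1-18)K9me3 peptide (50 nM) in PBS pH 7.4, 0.01% Tween-20. Compound added for 30 min at RT, then streptavidin donor/nickel chelate acceptor beads (10 ug/mL) for 30 min.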
L3MBTL1 inh = inhibitors of human L3MBTL1. Q9Y468. AlphaScreen L3MBTL1–H3K9me1 peptide binding. Potency, µM (titrated, usually from 57.1 µM), without a hit: top-dose activity, negative = inhibition, most hits filed as inhibitors. 0.66% of 230,000 active; note: % is set by controls: 0 for no effect and ±100 for the full control effect; nearly all actives have a fitted effect of over 60% in size
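AlphaScreen assay: L3MBTL1 (50 nM final) was preincubated 30 min at room temperature with biotinylated H3(1-15)K9me1 peptide (75 nM final), then 30 min with library compounds; streptavidin donor and nickel chelate acceptor beads (10 ug/mL final) added, 30 min dark.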
BAZ2B inh = inhibitors of human BAZ2B bromodomain; 4.4% of 360,000 active; Potency, µM (doses to about 114 µM), inactives show top-dose activity change, negative = inhibition, most hits filed as inhibitors; Q9UIF8; AlphaScreen BAZ2B-H3K14Ac peptide displacement; note: % is set by controls: 0 for no effect and ±100 for the full control effect; nearly all actives have a fitted effect of over 60% in size
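Complex of BAZ2B and biotin-H3K14Ac (50 nM apiece) forms over 30 min at RT, then faces library compounds up to 110 uM for another 30 min; AlphaScreen beads added, 20 min dark incubation, luminescence read.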
G9a inh = inhibitors of human histone lysine methyltransferase G9a; Q96KQ7; G9a H3K9 monomethylation, AlphaScreen, 2 h; Potency, µM (highest dose often 102 µM), for the others: at the top dose activity, negative = inhibition, actives largely listed as inhibitors; 8.8% of 350,000 active; AID 504332; note: % is set by controls: 0 for no effect and ±100 for the full control effect; nearly all actives have a fitted effect of over 75% in size
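Compounds were preincubated with 20 nM G9a for 15 min, after which biotinylated H3K9 peptide (500 nM) and SAM (20 uM) started a 2 h room-temperature reaction. Monomethylated product was quantified by antibody-based AlphaScreen chemiluminescence.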
The depositor's hits bear a star; [ ] = another dose, or the depositor's remark. The list is not random: actives were taken first. Their share in the collection is about 10%. Calls come from the whole dose curve; as a rule, active = well fitted curve in the direction sought with a large enough effect; inconclusive = small, poorly fitted or top-dose-only effect, or another doubt; inactive = no such curve, though single readings can be large; an effect the other way counts as inactive or inconclusive. Potency is the fitted concentration of half-maximal effect.

For CCOC(=O)c1c(C2COc3ccccc3O2)csc1NC(=O)c1ccccc1 (stereo not given) the results were GLS inhibitor -8%, JMJD2A Tudor inh -1%, HP1b binding inh 64%, BAZ2B inh -1% and G9a inh 14%[12.7 µM].
Screening COc1cc(OC)cc(C(=O)N2CCN(C3CCC(C)CC3)CC2)c1 (stereo not given) returned GLS inhibitor 1%, JMJD2A Tudor inh 56µM* and HP1b binding inh inconclusive.
`Cc1ccc(S(=O)(=O)N2CCOCC2)cc1NC(=O)CNCc1ccc(Cl)cc1Cl` gave GLS inhibitor 1%, JMJD2A Tudor inh -17%, HP1b binding inh 29% and L3MBTL1 inh -3%.
O=C(COC(=O)CCc1nc2ccccc2c(=O)[nH]1)Nc1ccccc1 was read as GLS inhibitor inconclusive, JMJD2A Tudor inh -9%, HP1b binding inh -18% and L3MBTL1 inh -8%.
CSc1nn(Cc2ccc(C)cc2)c(N)c1S(=O)(=O)c1ccccc1 was read as GLS inhibitor -14%, JMJD2A Tudor inh -24%, HP1b binding inh 4%, BAZ2B inh -7% and G9a inh 8%[59 µM].
`Cc1cc(C)cc(NC(=O)C2CCN(S(=O)(=O)c3cccc(-c4noc(C)n4)c3)CC2)c1` gave GLS inhibitor 1%, JMJD2A Tudor inh -22%, HP1b binding inh 19%, BAZ2B inh -32% and G9a inh -10%[59 µM].
For Fc1cccc(Cc2c(-c3ccco3)nc3ccc(Br)cn23)c1 the results were GLS inhibitor 16µM*.
CC1CCCCC1NS(=O)(=O)c1ccc(S(=O)(=O)NCc2ccncc2)cc1 (stereo not given) was read as GLS inhibitor 2%, JMJD2A Tudor inh -12%, HP1b binding inh 27%, L3MBTL1 inh 52%, BAZ2B inh inconclusive and G9a inh 18µM*.
`Cc1ccc(C2C3=C(CCCC3=O)Nc3[nH]c(=S)[nH]c(=O)c32)cc1` (stereo not given) gave GLS inhibitor inconclusive, JMJD2A Tudor inh 10µM*, HP1b binding inh -32%, L3MBTL1 inh 2%, BAZ2B inh 79µM* and G9a inh -50%[2.33 µM].
O=[S+]([O-])([O-])c1ccc2c(c1)cc([S+](=O)([O-])[O-])c1nn(-c3ccc(/C=C/c4ccc(-n5nc6c([S+](=O)([O-])[O-])cc7cc([S+](=O)([O-])[O-])ccc7c6n5)cc4[S+](=O)([O-])[O-])c([S+](=O)([O-])[O-])c3)nc12 was read as JMJD2A Tudor inh 56µM* and HP1b binding inh -22%.
`C(=C\c1ccccc1)/C=N/N1CCN(Cc2ccccc2)CC1` gave GLS inhibitor -7%, JMJD2A Tudor inh 50µM*, HP1b binding inh inconclusive, L3MBTL1 inh -16%, BAZ2B inh 35µM* and G9a inh 45µM*.
`CC(=O)c1cccc(NC(=O)Cn2c(=O)c(CNc3ccc(C)cc3)cc3cc4c(cc32)OCCO4)c1` gave GLS inhibitor 10µM*, JMJD2A Tudor inh -32%, HP1b binding inh 3%, BAZ2B inh inconclusive and G9a inh inconclusive.
For O=c1c(-c2ccc(F)cc2)nc2cnc(N3CCNCC3)nc2n1Cc1ccc(F)cc1 the results were G9a inh 8%[0.501 µM].
For COc1ccc(CNC(=O)c2cc(-c3ccc(C)c(C)c3)n[nH]2)cc1 the results were GLS inhibitor 5%, JMJD2A Tudor inh 10%, HP1b binding inh 50%, BAZ2B inh -9% and G9a inh 6%[59 µM].
Screening CCOC(=O)c1[nH]c(C)c(C(=O)NC(CC)Cc2ccccc2)c1C (stereo not given) returned GLS inhibitor -5%, JMJD2A Tudor inh -18%, HP1b binding inh 10%, BAZ2B inh -5% and G9a inh -37%[59 µM].
For CC1(C)CC(NC(=O)c2ccccn2)CC(C)(C)N1O the results were GLS inhibitor 93%, JMJD2A Tudor inh inconclusive, HP1b binding inh 47%, L3MBTL1 inh 7%, BAZ2B inh 50µM* and G9a inh inconclusive.
Screening Cc1cccc(CC2SC(N)=NC2=O)c1 (stereo not given) returned GLS inhibitor -1%, JMJD2A Tudor inh -9%, HP1b binding inh -8%, BAZ2B inh 1% and G9a inh 50µM*.
Screening O=C(NCc1cccc(Br)c1)c1ccc(-n2cnc3cccnc32)cc1 returned GLS inhibitor -11%, JMJD2A Tudor inh -16%, HP1b binding inh 37%, BAZ2B inh -7% and G9a inh -24%[59 µM].
For C[C@H](CN1CCCC1)C(=O)c1ccc(C(F)(F)F)cc1 the results were GLS inhibitor -8%.
For CCOC(=O)N1CCN(CCC(=O)Nc2cccc(F)c2)CC1 the results were GLS inhibitor 0%, JMJD2A Tudor inh -8%, HP1b binding inh 25%, BAZ2B inh -25% and G9a inh -13%[59 µM].
Screening CCCS(=O)(=O)c1nc(S(=O)(=O)c2ccc(C)cc2)c(NCCCOC(C)C)s1 returned GLS inhibitor -4%, JMJD2A Tudor inh -14%, HP1b binding inh 56%, BAZ2B inh 8% and G9a inh inconclusive.
O=[S+]([O-])(c1ccc2c(c1)OCCO2)N1CCN([S+](=O)([O-])c2c(O)cc(F)cc2F)CC1 was read as JMJD2A Tudor inh -11%.
O=C(COc1ccc(Br)cc1)Nc1ccccc1N1CCCC1 was read as GLS inhibitor -4%, JMJD2A Tudor inh 1%, HP1b binding inh 32%, L3MBTL1 inh -2%, BAZ2B inh -19% and G9a inh 45µM*.
Screening c1cnc2c(OCc3cn4cccnc4n3)cccc2c1 returned GLS inhibitor 4%, JMJD2A Tudor inh inconclusive, HP1b binding inh 5%, BAZ2B inh inconclusive and G9a inh 3.2µM*.
Screening COc1ccc(C(=O)N2CCN(C(=O)c3cc(OC)c(OC)c(OC)c3)CC2)cc1 returned GLS inhibitor 1%, JMJD2A Tudor inh -11%, HP1b binding inh 6%, L3MBTL1 inh 33%[11.4 µM], BAZ2B inh -19% and G9a inh -14%[59 µM].
CN(C)c1cc(Cl)c2nonc2c1N was read as GLS inhibitor 0%, JMJD2A Tudor inh inconclusive, HP1b binding inh inconclusive, L3MBTL1 inh 32µM*, BAZ2B inh 50µM* and G9a inh 40µM*.
Screening Cc1ccc(-n2nc3c(N4CCC(C(=O)N5CCCCC5)CC4)nnc(C)c3c2C)cc1 returned GLS inhibitor -1%, JMJD2A Tudor inh -16%, HP1b binding inh 17%, BAZ2B inh -15% and G9a inh -11%[59 µM].
Screening O=c1cc[nH]c2c1ccc1c(=O)cc[nH]c12 returned GLS inhibitor -5%, JMJD2A Tudor inh inconclusive, HP1b binding inh 14%, BAZ2B inh -26% and G9a inh 45µM*.
`CN1CCN(CCCNC(=O)c2cnn(-c3ccccc3)c2-n2cccc2)CC1` gave GLS inhibitor 2%, JMJD2A Tudor inh -26%, HP1b binding inh 5%, BAZ2B inh 2% and G9a inh 2%[59 µM].
